The campaign covered roughly 5,500 compounds. About 2,000 (36%) were called active. Inconclusive results (about 18%) are left out. No stated cut-off is given here; in the data, active means normalized growth mostly below about 0.91 (no sharp cut-off); inconclusive means no clear call, values can overlap the other calls; inactive means mostly above about 0.92. The list shows a part of the results.
Assay: chemical genetic growth profiling, strain panel (AID 1159580);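 further: tested at 20 µM; growth read once vehicle control cultures reached saturation at 30 °C; 1 = growth at the plate median or of vehicle wells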
Conditions: S. cerevisiae deletion strains, growth OD

Measured: normalized growth

CC(C)COC(=O)OCN1C(=O)CN(CCN2CC(=O)N(COC(=O)OCC(C)C)C(=O)C2)CC1=O
inactive: locus YAL040C, strain CLN3, stronger effect = lower value 1.01 | locus YCL061C, strain MRC1 (second series), stronger effect = lower value 1.01 | locus YDR150W, strain NUM1, stronger effect = lower value 1.01 | locus YDR363W, strain ESC2, stronger effect = lower value 1.01 | locus YER002W, strain NOP16, stronger effect = lower value 0.997 | locus YGR078C, strain PAC10, stronger effect = lower value 1 | locus YJR075W, strain HOC1, stronger effect = lower value 1.01 | locus YMR307W, strain GAS1, stronger effect = lower value 1.01 | locus YNL175C, strain NOP13, stronger effect = lower value 1 | locus YNL197C, strain WHI3, stronger effect = lower value 0.999 | locus YNL224C, strain SQS1, stronger effect = lower value 0.996 | locus YNL322C, strain KRE1, stronger effect = lower value 1.01 | locus YOR083W, strain WHI5 (second series), stronger effect = lower value 1.01 | locus YPL055C, strain LGE1, stronger effect = lower value 1.03

CCCCCc1ccc(S(=O)(=O)Nc2ccc3c(c2)C(=O)OC3)cc1
inactive: locus YAR019C, strain CDC15, stronger effect = lower value 0.991 | locus YBL105C, strain PKC1, stronger effect = lower value 0.994 | locus YBR135W, strain CKS1, stronger effect = lower value 0.981 | locus YBR136W, strain MEC1, stronger effect = lower value 0.982 | locus YBR160W, strain CDC28, stronger effect = lower value 0.984 | locus YDL017W, strain CDC7, stronger effect = lower value 0.985 | locus YDL028C, strain MPS1, stronger effect = lower value 0.983 | locus YDL101C, strain DUN1, stronger effect = lower value 0.998 | locus YDL108W, strain KIN28, stronger effect = lower value 0.982 | locus YDL132W, strain cdc53, stronger effect = lower value 0.985 | locus YDL214C, strain PRR2, stronger effect = lower value 0.948 | locus YDR052C, strain DBF4, stronger effect = lower value 0.998 | locus YDR054C, strain cdc34, stronger effect = lower value 0.974 | locus YDR226W, strain ADK1, stronger effect = lower value 0.987 | locus YDR477W, strain SNF1, stronger effect = lower value 0.972 | locus YER123W, strain YCK3, stronger effect = lower value 0.969 | locus YER133W, strain GLC7, stronger effect = lower value 0.951 | locus YFL009W, strain cdc4, stronger effect = lower value 0.981 | locus YFL029C, strain CAK1, stronger effect = lower value 0.983 | locus YFR003C, strain YPI1, stronger effect = lower value 0.987 | locus YFR019W, strain FAB1, stronger effect = lower value 0.975 | locus YFR028C, strain CDC14, stronger effect = lower value 0.985 | locus YGR040W, strain KSS1, stronger effect = lower value 0.949 | locus YGR052W, strain FMP48, stronger effect = lower value 1.03 | locus YGR092W, strain DBF2, stronger effect = lower value 0.992 | locus YHR030C, strain SLT2, stronger effect = lower value 0.997 | locus YHR079C, strain IRE1, stronger effect = lower value 0.977 | locus YHR082C, strain KSP1, stronger effect = lower value 1.02 | locus YHR205W, strain SCH9, stronger effect = lower value 0.963 | locus YIL147C, strain SLN1, stronger effect = lower value 0.983 | locus YJL095W, strain BCK1, stronger effect = lower value 0.967 | locus YJL128C, strain PBS2, stronger effect = lower value 0.944 | locus YJL157C, strain FAR1, stronger effect = lower value 0.953 | locus YJR016C, strain ILV3, stronger effect = lower value 0.977 | locus YJR066W, strain TOR1 (second series), stronger effect = lower value 0.937 | locus YJR066W, strain TOR1, stronger effect = lower value 1.02 | locus YKL048C, strain ELM1, stronger effect = lower value 0.967 | locus YKL067W, strain YNK1, stronger effect = lower value 0.959 | locus YKL101W, strain HSL1, stronger effect = lower value 0.933 | locus YKL193C, strain SDS22, stronger effect = lower value 0.978 | locus YKL203C, strain TOR2, stronger effect = lower value 1.02 | locus YLR133W, strain CKI1, stronger effect = lower value 0.963 | locus YLR403W, strain SFP1, stronger effect = lower value 0.938 | locus YML070W, strain DAK1, stronger effect = lower value 0.945 | locus YMR001C, strain CDC5, stronger effect = lower value 0.986 | locus YMR205C, strain PFK2 (second series), stronger effect = lower value 0.963 | locus YMR277W, strain FCP1, stronger effect = lower value 0.982 | locus YNL006W, strain LST8, stronger effect = lower value 0.99 | locus YNL020C, strain ARK1, stronger effect = lower value 0.966 | locus YNL161W, strain CBK1, stronger effect = lower value 0.978 | locus YNL183C, strain NPR1, stronger effect = lower value 0.964 | locus YNL207W, strain RIO2, stronger effect = lower value 0.967 | locus YNL222W, strain SSU72, stronger effect = lower value 0.978 | locus YNL307C, strain MCK1 (second series), stronger effect = lower value 0.979 | locus YOL078W, strain AVO1, stronger effect = lower value 0.979 | locus YOL136C, strain PFK27, stronger effect = lower value 0.948 | locus YOR061W, strain CKA2, stronger effect = lower value 0.976 | locus YOR119C, strain RIO1, stronger effect = lower value 1.01 | locus YOR231W, strain MKK1, stronger effect = lower value 0.917 | locus YOR329C, strain SCD5, stronger effect = lower value 0.985 | locus YPL031C, strain PHO85, stronger effect = lower value 0.966 | locus YPL153C, strain RAD53, stronger effect = lower value 0.951 | locus YPL204W, strain HRR25, stronger effect = lower value 0.942 | locus YPL209C, strain IPL1, stronger effect = lower value 0.981 | locus YPL256C, strain CLN2, stronger effect = lower value 0.923 | locus YPR025C, strain CCL1, stronger effect = lower value 0.983 | locus YPR106W, strain ISR1, stronger effect = lower value 0.971 | locus YPR111W, strain DBF20, stronger effect = lower value 0.954 | strain NNK1, stronger effect = lower value 0.976 | strain TSCII, stronger effect = lower value 0.988
active: locus YLR113W, strain HOG1, stronger effect = lower value 0.86
